Source: PubChem BioAssay (National Center for Advancing Translational Sciences (NCATS))
ALOX12 inh = blocks human arachidonate 12S-lipoxygenase; P18054; purified 12hLO, xylenol orange hydroperoxide absorbance; Potency, µM (titrated, usually from 108 µM), without a hit: top-dose activity change, negative = inhibition, actives largely listed as inhibitors; 1.1% of 580,000 active; AID 1671190
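Purified human 12hLO at 150 nM in 25 mM Hepes, 0.01% Triton X-100, pH 7.0, preincubated 15 min at room temperature with compound. Reaction started with 40 uM arachidonic acid, 30 min at room temperature. Hydroperoxide measured by Fe-xylenol orange, 573/405 nm absorbance ratio.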
TDP1 cell noCPT = qHTS for Inhibitors of human tyrosyl-DNA phosphodiesterase 1 (TDP1): qHTS in cells in absence of CPT; DT40 Tdp1-/- hTDP1 cells, no CPT, ATP luminescence, 48 h; Potency, µM (doses to about 46.2 µM), inactives show at the top dose activity change, negative = growth inhibition, most hits filed as inhibitors; 15% of 420,000 active; note: nearly all actives have a fitted effect of over 55% in size
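Stably hTDP1-transfected Tdp1-null chicken DT40 cells were treated with library compounds minus camptothecin and grown for at least 48 hr at 37 °C, after which cellular ATP was quantified by luminescence.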
ELG1 DNA repair = blocks ELG1-dependent DNA repair in HEK293T cells | HEK293T ELG1-luciferase reporter, luminescence, 16 h; DNA damage induced by 5-fluorouridine | Potency, µM (highest dose often 46.1 µM), inactives show at the highest dose activity change, negative = inhibition, most hits filed as inhibitors | 2.3% of 330,000 active | AID 504467; note: nearly all actives have a fitted effect of over 55% in size
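Overnight (16 hr) co-exposure of 2,000 cells/well to 5-fluorouridine and compound at 37 °C preceded detection. Luciferase was quantified via ONE-Glo luminescence; loss of signal denotes inhibition.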
RORg inh = inhibitors of mouse ROR gamma transcriptional activity. P51450. Drosophila S2 Gal4-RORgamma UAS-luciferase reporter, 20 h. Potency, µM (titrated, usually from 53.6 µM), for the others: at the top dose activity change, negative = inhibition, usual class: inhibitors. 5.4% of 310,000 active; note: nearly all actives have a fitted effect of over 60% in size
Target sequence (P51450 whole entry, looked up, the tested form may be a part): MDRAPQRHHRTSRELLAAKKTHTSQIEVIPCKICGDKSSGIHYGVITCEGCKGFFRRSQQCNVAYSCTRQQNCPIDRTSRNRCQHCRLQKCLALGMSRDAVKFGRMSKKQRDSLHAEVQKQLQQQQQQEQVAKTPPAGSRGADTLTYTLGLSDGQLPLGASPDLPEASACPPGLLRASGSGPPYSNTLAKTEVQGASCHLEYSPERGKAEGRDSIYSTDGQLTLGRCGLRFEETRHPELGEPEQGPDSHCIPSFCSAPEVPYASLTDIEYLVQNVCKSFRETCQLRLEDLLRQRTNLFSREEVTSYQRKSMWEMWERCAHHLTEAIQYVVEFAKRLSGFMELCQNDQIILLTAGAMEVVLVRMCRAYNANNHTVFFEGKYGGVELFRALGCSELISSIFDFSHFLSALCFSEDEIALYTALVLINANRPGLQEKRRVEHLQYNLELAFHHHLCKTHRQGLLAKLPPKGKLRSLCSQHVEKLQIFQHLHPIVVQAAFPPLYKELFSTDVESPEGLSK
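Schneider cells (Drosophila), stable Gal4 DBD–ROR gamma + UAS-luc; 1 hr cmpd preincubation; Cu2+ induction 700 uM final; 20 hr ambient; luminescence.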
TDP1 cell CPT = DT40-hTDP1 cell growth loss with CPT; chicken DT40 Tdp1-/-;hTDP1 cells + 20 nM CPT, ATP luminescence, 48 h; Potency, µM (doses to about 46.2 µM), without a hit: top-dose activity change, negative = growth inhibition, usual class: inhibitors; 12% of 420,000 active; note: nearly all actives have a fitted effect of over 55% in size
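Chicken DT40 Tdp1-/- cells stably complemented with human TDP1 were seeded at 400 cells/well in medium containing 20 nM camptothecin, exposed to pin-transferred compounds, and grown at 37 °C for at least 48 hr. Viability was read as ATP luminescence.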
Gal4-VP16 FLuc = Gal4-VP16 reporter inhibition counter-screen | AID 2546 | Potency, µM (highest dose often 53.6 µM), inactives show top-dose activity, negative = inhibition, usual class: inhibitors | 3.5% of 310,000 active | Drosophila S2 Gal4-VP16 UAS-luciferase, luminescence, 20 h;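 note: Gal4-VP16 expression switched on by copper sulfate through the metallothionein promoter; nearly all actives have a fitted effect of over 50% in size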
* marks the source's active call; other numbers are inactive results; ? = inconclusive; / = no result shown; [ ] = remark or other dose. In the library only some 15% were active in any assay of this set; here they are far more common. Calls come from the whole dose curve; as a rule, active = well fitted curve in the direction sought with a large enough effect; inconclusive = small, poorly fitted or top-dose-only effect, or another doubt; inactive = no such curve, though single readings can be large; an effect the other way counts as inactive or inconclusive. % is set by controls: 0 for no effect and ±100 for the full control effect; potency is the fitted concentration of half-maximal effect.

SMILES	ALOX12 inh	TDP1 cell noCPT	ELG1 DNA repair	RORg inh	TDP1 cell CPT	Gal4-VP16 FLuc
O=C(Cc1n[nH]c(=O)c2ccccc12)N1CCCC1	0%	/	/	/	/	/
COc1ccccc1-c1onc(C)c1C(=O)NCc1ccccc1Cl	16%	/	/	/	/	/
Cc1ccc(Cn2ncc3c(N4CCN(C)CC4)ncnc32)cc1	3%	10µM*	?	-13%	?	-9%
c1ccc(Nc2ncncc2-c2ccoc2)cc1	18µM*	-27%	/	5%	?	12%
Cc1[nH]c(SCC(=O)NCC2(c3ccccc3)CC2)nc1Cc1ccccc1	-21%	/	/	/	/	/
CCCSCCCNC(=O)c1cc2n(n1)CCCN(Cc1ccc(C)cc1)C2=O	-22%	?	/	/	18µM*	/
CCOC(=O)c1cnc2ccc(Br)cc2c1Nc1cccc([N+](=O)[O-])c1	-1%	/	/	/	/	/
CCCC(C(=O)NC(C)(C)C)N(Cc1ccc(F)cc1)C(=O)c1snc(C(N)=O)c1N (stereo not given)	-6%	?	4%	11%	-15%	-5%
CC(C)(C)OC(=O)NCCCC[C@@H](C(=O)NCCCCCCCCCCC(=O)N1CCN(C(=O)OC(C)(C)C)CC1)n1cc(CCCC(=O)O)nn1	1%	?	-1%	/	?	/
COc1ccc(Cl)cc1NC(=O)CSc1nc(=O)n(CCN(C)C)c2c1CCCC2	4%	?	-3%	/	16µM*	/
O=C(c1ccccc1)N1CCN(S(=O)(=O)c2ccc(Cl)c(C(F)(F)F)c2)CC1	-15%	-18%	-6%	/	?	/
CS(=O)(=O)N1CCC(C2CCN(Cc3ccc4c(c3)CCO4)C2)CC1 (stereo not given)	51%	/	/	/	/	/
Cc1cccc(CC(=O)N2CCCCC2c2n[nH]c(C)n2)c1 (stereo not given)	5%	/	/	/	/	/
Cc1ccc(CNC(=O)CCn2ccc3cc(S(=O)(=O)N4CCCC4)ccc32)cc1	-17%	?	0%	13%	?	18%
COc1cccc2c1C(=O)c1c(O)c3c(c(O)c1C2=O)CC(O)(C(C)=O)CC3OC1CC(N(C)C)C(O)C(C)O1 (stereo not given)	5%	0.082µM*	/	/	0.052µM*	/
Brc1ccccc1/C=N/Nc1ccc2ccccc2n1	-29%	16µM*	?	0.32µM*	?	8.9µM*
COc1ccc(N2CCN(C(=O)CN3C(=O)NC(c4ccc(OC)cc4)(c4ccc(OC)cc4)C3=O)CC2)cc1	-6%	?	-7%	2%	?	-4%
COc1ccc(OC)c(NC(=O)COCc2cc(-c3ccc(F)cc3)on2)c1	-16%	?	/	/	18µM*	/
Cc1ccc(CNC(=O)C2(C)Oc3ccccc3NC2=O)cc1 (stereo not given)	0%	-2%	7%	1%	-18%	9%
COc1ccc(C(=O)N2CCCC(c3noc(COc4ccccc4F)n3)C2)cc1 (stereo not given)	1%	/	/	/	/	/
O=C(NC(=S)N1CCCCC1)c1cccs1	-8%	15µM*	9%	0.79µM*	?	1.3µM*
CCn1cc(/C=N\NC(=O)c2ccc(Cl)cc2)cn1	1%	-5%	0%	11µM*	6%	-8%
O=Cc1c[nH]c2cc(OCc3ccccc3)ccc12	-17%	/	/	/	/	/
Cc1ccc(NC(=O)c2sc3ncn(CC(=O)N4CCN(c5ccccn5)CC4)c(=O)c3c2C)cc1	-7%	?	/	/	-14%	/
CCC(C)NC(=O)N1CC(Oc2ccc(-c3noc(C4CCOCC4)n3)cc2)C1 (stereo not given)	8%	/	/	/	/	/
SMILES	ALOX12 inh	TDP1 cell noCPT	ELG1 DNA repair	RORg inh	TDP1 cell CPT	Gal4-VP16 FLuc
COc1ccccc1-c1cccc([C@@H]2C[C@H]3[C@H](CON3C)CN2Cc2cc(Cl)cc(Cl)c2)c1	-20%	?	/	/	?	/
Cc1nnc(-c2ccc(Oc3ccc(Br)cc3)c([N+](=O)[O-])c2)o1	0%	13µM*	-10%	?	?	0%
CCNC(=S)NNC(=O)C1CCCC1	14%	/	/	/	/	/
CSc1cc(-c2ccc(Cl)cc2)n(Cc2ccccc2)c(=O)c1C#N	-3%	15µM*	8%	12%	?	8%
CCOc1ccccc1C(=O)Oc1ccc(-c2ccc(C#N)cc2)cc1	13%	/	/	/	/	/
O=c1[nH]c(COc2ccc(Cl)cc2Br)nc2ccccc12	-1%	?	?	25%	23µM*	5%
CC(=O)c1ccc(N/C=C\C(=O)c2ccc(C)cc2)cc1	7%	1%	?	-34%	1%	-6%
CCOC(=O)c1cnc2cc(-c3ccc(Cl)cc3)nn2c1N	25%	-15%	?	30%	-20%	20%
C=CCSc1ncnc2c1oc1nc3c(cc12)COC(C)(C)C3	172%	18µM*	0%	14%	-20%	?
CCOc1ccc(C2=C(C=Nc3c(C)n(C)n(-c4ccccc4)c3=O)C(c3ccc(F)cc3)c3ccccc3O2)cc1 (stereo not given)	/	?	-4%	41%	23µM*	-4%
Cc1ccc(OC(C)C(=O)Nc2ccc3c(c2)n(C)c(=O)n3C)c(C)c1 (stereo not given)	45µM*	?	-7%	?	?	30%
CN(C)c1ccc(NC(=O)C2(c3cccs3)CCOCC2)cc1	-1%	-2%	/	/	-4%	/
Cc1nc2c(s1)CCCC2NC(=O)c1cc(-c2ccc(F)cc2)n[nH]1 (stereo not given)	18%	/	/	/	/	/
CCOc1ccc(NC(=O)Nc2ccc3c(c2)N(C)C(=O)CS3)cc1	-5%	?	?	26%	?	-7%
O=S(=O)(c1cnc(Cl)c(Br)c1)N1CCc2ccccc21	-18%	?	9%	0%	16µM*	2%
N=C(N)c1ccc(OCCCOc2ccc(C(=N)N)cc2Br)c(Br)c1	/	3.8µM*	/	/	4.7µM*	/
CCOC(=O)N1CCc2c(sc3c2c(=O)n(CCc2ccccc2)c(=O)n3CC(=O)Nc2ccccc2C)C1	-7%	8.2µM*	/	/	8.2µM*	/
COc1ccc(-c2nc3scc(CCNC(=O)c4cc(OC)cc(OC)c4)n3n2)cc1	-13%	21µM*	/	/	?	/
CC(C)Cc1nc2oc3c(NCC4CCCO4)ncnc3c2c2c1CCC2 (stereo not given)	-3%	18µM*	12µM*	-4%	13µM*	5%
COc1ccc(C2=NOC3(CCN(C(=O)c4ccc5c(c4)OCO5)C3)C2)cc1 (stereo not given)	68%	/	/	/	/	/
